Experimental data published in PubChem BioAssay (EPA / NIEHS).
Several values for one entry are separate records, joined by “and”; a condition that tells them apart may be missing. Equal values may be shown once. Activity calls are given as the source filed them. The calls were made as follows: active = hit-call score of the fitted dose curve at least 0.9, where 1 is the maximum; inactive = score below 0.9.

Experiment: BSK_SAg_Proliferation: Cell Proliferation Assessment in the BioMAP Diversity Plus: SAg Assay (AID 2283095);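 also: relative cell number as total protein by SRB absorbance in sub-confluent culture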
Conditions: primary human HUVEC with PBMC
Summary of the method: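 Cells (endothelium plus PBMC, human primary) were dosed with chemical, cultured 96 h, fixed in 10% TCA and stained with 0.1% SRB. Absorbance at 560 nm gave relative protein, fitted bidirectionally relative to DMSO.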

SMILES	AC50	outcome
CN(C)C(=S)S	0.488 µM (active)	
N#Cc1cccnc1		inactive
CC(C=O)Cc1ccc2c(c1)OCO2 (stereo not given)		inactive
Cc1cc(C(C)(C)c2ccc(O)c(C)c2)ccc1O	18.2 µM (active)	
O=C(O)C1(c2ccc3c(c2)OC[C@H](Cc2ccc(-c4ccccc4)cc2)[C@H]3O)CCCC1	16.7 µM (active)	
Oc1ccc(Cc2ccc(O)cc2)cc1		inactive
CC(C)O.CC(C)O.OCCN(CCO)CCO.OCCN(CCO)CCO.[Ti]		inactive
C=CC(Cl)CCl (stereo not given)		inactive
NC(=O)CCl		inactive
Nc1ccc(N)cc1		inactive
CCOC(=O)CCN(SN(C)C(=O)Oc1cccc2c1OC(C)(C)C2)C(C)C	23.1 µM (active)	
O=[N+]([O-])c1ccc(Nc2ccccc2)cc1		inactive
CCCCCCCCCCCCc1cccc(S(=O)(=O)O)c1		inactive
Cc1cc(Cl)ccc1N		inactive
N#CCCC(Br)(C#N)CBr (stereo not given)	1.12 µM (active)	
CC(C)N(C(=O)CCl)c1ccccc1	3.59 µM (active)	
COc1ccccc1N		inactive
O=C(N[C@H]1CN2CCC1CC2)c1ccc2c(c1)OCCO2		inactive
Clc1cccc(Cl)c1		inactive
CC(C)(C)c1ccccc1O		inactive
CCOC(=O)C(SP(=S)(OC)OC)c1ccccc1 (stereo not given)	35.3 µM (active)	
CCOP(=O)(OCC)OC(=CCl)c1ccc(Cl)cc1Cl		inactive
O=S(=O)(c1ccc(Cl)cc1)c1cc(Cl)c(Cl)cc1Cl	10.8 µM (active)	
Clc1cccc(Cl)c1Cl		inactive
C#CCOC(=O)/C=C(C)/C=C/CC(C)CCCC(C)C (stereo not given)		inactive
CC1(C)[C@H](C(=O)O[C@H](C#N)c2cccc(Oc3ccccc3)c2)[C@@H]1/C=C(\Cl)C(F)(F)F	17.1 µM (active) and 3.97 µM (active)	
Oc1cc(Cl)c(Cl)cc1Cl	30.6 µM (active)	
[Cl][Sn]([c]1ccccc1)([c]1ccccc1)[c]1ccccc1	0.0609 µM (active)	
OC(Cc1ccccc1Cl)(Cn1[nH]cnc1=S)C1(Cl)CC1 (stereo not given)	20 µM (active)	
CC(C)=CC1C(C(=O)OCc2cccc(Oc3ccccc3)c2)C1(C)C (stereo not given)	26.3 µM (active)	

Experiment: BSK_SAg_SRB: Viability Assessment in the BioMAP Diversity Plus: SAg Assay (AID 2283096);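 also: cells read one day after compound addition; hits may be either gain or loss of signal compared with DMSO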
Conditions: primary human HUVEC with PBMC
Summary of the method: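 Total protein by sulforhodamine B staining, 24 h after dosing, in HUVEC–PBMC co-culture; DMSO-referenced bidirectional fitting.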

SMILES	outcome	AC50
CN(C)C(=S)S	inactive	
N#Cc1cccnc1	inactive	
CC(C=O)Cc1ccc2c(c1)OCO2 (stereo not given)	inactive	
Cc1cc(C(C)(C)c2ccc(O)c(C)c2)ccc1O	inactive	
O=C(O)C1(c2ccc3c(c2)OC[C@H](Cc2ccc(-c4ccccc4)cc2)[C@H]3O)CCCC1		27.3 µM (active)
Oc1ccc(Cc2ccc(O)cc2)cc1	inactive	
CC(C)O.CC(C)O.OCCN(CCO)CCO.OCCN(CCO)CCO.[Ti]	inactive	
C=CC(Cl)CCl (stereo not given)	inactive	
NC(=O)CCl	inactive	
Nc1ccc(N)cc1	inactive	
CCOC(=O)CCN(SN(C)C(=O)Oc1cccc2c1OC(C)(C)C2)C(C)C	inactive	
O=[N+]([O-])c1ccc(Nc2ccccc2)cc1	inactive	
CCCCCCCCCCCCc1cccc(S(=O)(=O)O)c1	inactive	
Cc1cc(Cl)ccc1N	inactive	
N#CCCC(Br)(C#N)CBr (stereo not given)		11.5 µM (active)
CC(C)N(C(=O)CCl)c1ccccc1		33.8 µM (active)
COc1ccccc1N	inactive	
O=C(N[C@H]1CN2CCC1CC2)c1ccc2c(c1)OCCO2	inactive	
Clc1cccc(Cl)c1	inactive	
CC(C)(C)c1ccccc1O	inactive	
CCOC(=O)C(SP(=S)(OC)OC)c1ccccc1 (stereo not given)	inactive	
CCOP(=O)(OCC)OC(=CCl)c1ccc(Cl)cc1Cl	inactive	
O=S(=O)(c1ccc(Cl)cc1)c1cc(Cl)c(Cl)cc1Cl	inactive	
Clc1cccc(Cl)c1Cl	inactive	
C#CCOC(=O)/C=C(C)/C=C/CC(C)CCCC(C)C (stereo not given)	inactive	
CC1(C)[C@H](C(=O)O[C@H](C#N)c2cccc(Oc3ccccc3)c2)[C@@H]1/C=C(\Cl)C(F)(F)F	inactive	
Oc1cc(Cl)c(Cl)cc1Cl		27.6 µM (active)
[Cl][Sn]([c]1ccccc1)([c]1ccccc1)[c]1ccccc1		0.337 µM (active)
OC(Cc1ccccc1Cl)(Cn1[nH]cnc1=S)C1(Cl)CC1 (stereo not given)	inactive	
CC(C)=CC1C(C(=O)OCc2cccc(Oc3ccccc3)c2)C1(C)C (stereo not given)		24.9 µM (active)
